Source: PubChem BioAssay (NCI)
The panel holds about 79,000 compounds, 15% with a hit somewhere; the sample as a whole holds those more often. Unmarked numbers belong to inactive results. Active and inactive are the calls of the source. Cut-off read from the data, not from the text of the source: active = growth inhibition above about 70%; inactive = the rest.

What was measured:
[1] = NCI Yeast Anticancer Drug Screen. Data for the rad50 strain (AID 155);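 note: 0% = growth of vehicle-only cultures of the same strain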; conditions: S. cerevisiae rad50 strain growth inhibition, active compounds read high
Procedure, shortened: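 Readout: growth inhibition relative to vehicle-treated cultures. Compound exposure was carried out in a genetically defined yeast strain deficient in DNA damage repair.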

[2] = NCI Yeast Anticancer Drug Screen. Data for the mec2-1 strain (AID 157); conditions: S. cerevisiae mec2-1 strain, active compounds read high
Procedure, shortened: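 Growth inhibition is read against vehicle-treated controls after compound exposure of the mec2-1 yeast strain, which is defective in DNA damage repair or cell cycle control.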

[3] = NCI Yeast Anticancer Drug Screen. Data for the sgs1 mgt1 strain (AID 161);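 note: 0% = growth of cultures given vehicle only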; conditions: S. cerevisiae sgs1 mgt1 strain, active compounds read high
Procedure, shortened: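 Percent growth inhibition was derived by comparing compound-exposed mutant yeast with vehicle-exposed cultures. The strain carries alterations in DNA damage repair.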

[4] = NCI Yeast Anticancer Drug Screen. Data for the cln2 rad14 strain (AID 165);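 note: 0% = growth equal to vehicle treated cultures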; conditions: S. cerevisiae cln2 rad14 strain, active compounds read high
Procedure, shortened: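 Growth inhibition, relative to vehicle-treated controls, is the read-out. The test organism is a yeast strain with defined genetic alterations, cln2 rad14.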

[5] = NCI Yeast Anticancer Drug Screen. Data for the bub3 strain (AID 167); conditions: S. cerevisiae bub3 mutant strain, active compounds read high
Procedure, shortened: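 Readout: yeast growth inhibition, expressed relative to vehicle-only wells. The test organism is a mutant strain from a panel with lesions in DNA repair or checkpoint genes.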

[6] = NCI Yeast Anticancer Drug Screen. Data for the mlh1 rad18 strain (AID 175); conditions: S. cerevisiae mlh1 rad18 strain growth inhibition, active compounds read high
Procedure, shortened: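 Cells of a genetically altered yeast strain, deficient in DNA damage repair, were treated with compound. Their growth was then compared with that of vehicle-treated cultures to give inhibition.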

[7] = at 5.0 µM (retest, dose inferred, filed as 0.5)
[8] = at 50.0 µM (retest, dose inferred, filed as 5.0)

Row | SMILES | growth inhibition [1, 7] | growth inhibition [1, 8] | growth inhibition ([1]; at 50.0 µM) | growth inhibition [2, 7] | growth inhibition [2, 8] | growth inhibition ([2]; at 50.0 µM) | growth inhibition [3, 7] | growth inhibition [3, 8] | growth inhibition ([3]; at 50.0 µM) | growth inhibition [4, 7] | growth inhibition [4, 8] | growth inhibition ([4]; at 50.0 µM) | growth inhibition [5, 7] | growth inhibition [5, 8] | growth inhibition ([5]; at 50.0 µM) | growth inhibition [6, 7] | growth inhibition [6, 8] | growth inhibition ([6]; at 50.0 µM)
1 | C[N+](C)(C)CCN(Cc1cccs1)c1ccccn1 | -2% | -9% | 20.2% | 8% | -16% | 29.9% | 2% | -20% | -37.8% | -27% | -111% | 72.2% (active) | -4% | -10% | -4.2% | -3% | -13% | -2.15%
2 | Cn1c(C2CCC(=O)N2Cc2ccccc2)n[nH]c1=S (configuration not stated) | 1% | 0% | 55.5% | -1% | -3% | 22.4% | 4% | -2% | 74.4% (active) | 2% | 3% | -1.85% | 3% | -2% | 62.5% | 1% | -4% | 89.5% (active)
3 | CCC(=O)NC1=C(Cl)C(=O)c2ccccc2C1=O | 99% (active) | 99% (active) | 99.2% (active) | 100% (active) | 99% (active) | 98.2% (active) | 100% (active) | 100% (active) | 98.2% (active) | 99% (active) | 100% (active) | 86.2% (active) | 99% (active) | 99% (active) | 98.9% (active) | 99% (active) | 99% (active) | 98.5% (active)
4 | COc1cccc(N2CCN(CC(O)COc3cc4c(c5c3CCCC5)CCCC4)CC2)c1 (configuration not stated) | 17% | 95% (active) | 64.2% | 20% | 98% (active) | 48.6% | 34% | 95% (active) | 62.5% | 13% | 94% (active) | 58.8% | 12% | 95% (active) | 95% (active) | 12% | 94% (active) | 54%
5 | CNC1C(O)C(NC)C2OC3(O)C(=O)CC(C)OC3OC2C1O (configuration not stated) | -7% | 6% | 84.1% (active) | 1% | -19% | 89.8% (active) | -7% | -1% | 9.05% | 17% | 23% | 83.7% (active) | -1% | -9% | 86.3% (active) | -27% | -30% | 86.7% (active)
6 | ON=C(CC(O)(C(F)(F)Cl)C(F)(F)Cl)CC(O)(C(F)(F)Cl)C(F)(F)Cl | 50% | 99% (active) | 99.7% (active) | 69% | 100% (active) | 99.6% (active) | 37% | 99% (active) | 99.5% (active) | 68% | 99% (active) | 99.5% (active) | 23% | 100% (active) | 99.8% (active) | 62% | 99% (active) | 99.5% (active)
7 | CCCCCCCC(CC(=O)O)OC(=O)CC(CCCCCCC)OC1OC(C)C(O)C(O)C1OC1OC(C)C(O)C(O)C1O (configuration not stated) | -62% | 68% | 87.2% (active) | -26% | -5% | 91.8% (active) | -43% | 55% | 92.3% (active) | -42% | 37% | 82.3% (active) | -47% | 96% (active) | 89.5% (active) | -68% | 96% (active) | 84.2% (active)
8 | O=[N+]([O-])c1c(O)cccc1O | 45% | 98% (active) | 99% (active) | 17% | 99% (active) | 99.2% (active) | 29% | 99% (active) | 99.2% (active) | 24% | 99% (active) | 98% (active) | 14% | 99% (active) | 98.9% (active) | 36% | 99% (active) | 98.5% (active)
9 | CCCCCCCCCCCC[N+](C)(CCS(=O)(=O)[O-])Cc1ccccc1 (configuration not stated) | -1% | 51% | 98.2% (active) | 6% | 74% (active) | 99.2% (active) | 1% | 36% | 41.9% | 2% | 66% | 77.5% (active) | -2% | 61% | 72.1% (active) | -2% | 97% (active) | 99.2% (active)
10 | S=C(NC(=S)Nc1ccccc1)Nc1ccccc1 | 0% | 29% | 93.8% (active) | -5% | 37% | 82.9% (active) | 7% | 69% | 96.3% (active) | -8% | 8% | 91.7% (active) | -1% | 21% | 96.3% (active) | 8% | 55% | 95.3% (active)
11 | CCCCCCCN1C(=O)c2ccccc2S1(=O)=O | -2% | 95% (active) | 95.1% (active) | -12% | 76% (active) | 87.3% (active) | 12% | 94% (active) | 86.2% (active) | -4% | 73% (active) | 43% | 14% | 89% (active) | 93.5% (active) | 39% | 96% (active) | 84.8% (active)
12 | C=C1C(=O)O[C@@H]2CC(CO)=C([C@@H](C)CCCO)[C@@H](OC(=O)/C(C)=C\C)[C@H]12 | 3% | 10% | 92.2% (active) | 5% | 33% | 94.3% (active) | 4% | 25% | 93.8% (active) | 1% | 6% | 92.2% (active) | 9% | 65% | 92.8% (active) | -2% | 29% | -33.3%
13 | COc1ccc(-c2cc3ccccc3c(=O)n2Cc2ccccc2)cc1 | 8% | 66% | 78.3% (active) | 11% | 74% (active) | 88.4% (active) | 13% | 73% (active) | 83.7% (active) | 6% | 57% | 74% (active) | 8% | 63% | 89.3% (active) | 11% | 66% | 79.3% (active)
14 | COc1ccc(-c2noc(=O)c3ccccc23)cc1 | 11% | 6% | -5.8% | 5% | 4% | -1.1% | 6% | 4% | 3.4% | 4% | 3% | 64.2% | -3% | -2% | 9.65% | -1% | 1% | 1.35%
15 | FC(F)(F)c1[nH]nc(-c2cccs2)c1N=NN1CCOCC1 | 98% (active) | 98% (active) | 98% (active) | 100% (active) | 99% (active) | 99.2% (active) | 100% (active) | 99% (active) | 97.2% (active) | 99% (active) | 99% (active) | 98.6% (active) | 100% (active) | 99% (active) | 98.6% (active) | 100% (active) | 99% (active) | 98% (active)
16 | Cc1cc(NCCCCCCNc2cc(C)nc3cc(N(C)C)ccc23)c2ccc(N(C)C)cc2n1 | 11% | 90% (active) | 68.5% | 0% | 96% (active) | 85.2% (active) | 9% | 95% (active) | 26.7% | 8% | 79% (active) | 13% | -7% | 96% (active) | 1.15% | 7% | 92% (active) | 7.45%
17 | CN(C)c1ccc(N=Nc2ccc3c4c(cccc24)-c2ccccc2-3)cc1 | 26% | 94% (active) | 96.5% (active) | -4% | 96% (active) | 97.5% (active) | 3% | 96% (active) | 97.4% (active) | -1% | 97% (active) | 95.8% (active) | 0% | 95% (active) | 97% (active) | -1% | 95% (active) | 97% (active)
18 | CC(=O)O[C@H]1[C@@H]2CC(C)(C)CC2=C(C=O)C2(C=O)CC12C (some centres not stated) | 40% | 99% (active) | 99.5% (active) | 65% | 100% (active) | 99.5% (active) | 62% | 99% (active) | 99.7% (active) | 37% | 99% (active) | 99.2% (active) | 54% | 99% (active) | 46.8% | 55% | 99% (active) | 99.7% (active)
19 | CCCCN(CCCC)CC(O)c1cc(-c2ccc(Cl)cc2)nc2c(Cl)cccc12 (configuration not stated) | 1% | 6% | 99% (active) | -2% | 1% | 99.5% (active) | 1% | 12% | 99.2% (active) | -3% | -13% | 98.5% (active) | -4% | 0% | 98.8% (active) | -3% | -4% | 99.3% (active)
